# High-throughput results deposited in PubChem by National Center for Advancing Translational Sciences (NCATS).
# Eya2 phos inh: blocks the phosphatase activity of human Eya2; O00167; recombinant Eya2, OMFP fluorescence dephosphorylation (OMFP is methylfluorescein phosphate); Potency, µM (highest dose often 76.9 µM), for the others: top-dose activity, negative = inhibition, most hits filed as inhibitors; 330,000 tested, 0.006% active; AID 488837; active = well fitted curve in the direction sought with a large enough effect; inconclusive = small, poorly fitted or top-dose-only effect, or another doubt; inactive = no such curve, though single readings can be large; an effect the other way counts as inactive or inconclusive; also: potency is read from the fitted curve at half-maximal effect; % is scaled to controls: 0 for no effect and ±100 for the full control effect
#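 Eya2 (0.2 uM) preincubated 10 min at ambient with compound, then OMFP substrate added at 50 uM; 10 min reaction in 50 mM HEPES pH 7.5, 50 mM NaCl, 5 uM MgCl2, 0.05% BSA, 1 mM DTT. Fluorescence read at Ex 485/Em 525 nm.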
# CtBP-E1A inh: CtBP/E1A binding inhibition; activity change, % (test concentration not listed); 340,000 tested, 0.49% active; AID 651724; AlphaScreen GST-E1A/His-CtBP binding, 1536-well; stronger effect = lower value; also: % is scaled to controls: 0 for no effect and ±100 for the full control effect
#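 Homogeneous bead-based format: GST-tagged E1A captured on glutathione donor beads, His-tagged CtBP on nickel acceptor beads; compounds precede bead addition by 2 h at 37 °C.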
# Six1-Eya2 blk: inhibitors of human Six1/Eya2 interaction. activity change, % (concentration not given with the values). 360,000 tested, 0.56% active. AID 651725. Q15475+O00167. AlphaScreen GST-Six1/His-Eya2 binding, biochemical; stronger effect = lower value; also: % is scaled to controls: 0 for no effect and ±100 for the full control effect
# Target sequence (O00167 whole entry, looked up): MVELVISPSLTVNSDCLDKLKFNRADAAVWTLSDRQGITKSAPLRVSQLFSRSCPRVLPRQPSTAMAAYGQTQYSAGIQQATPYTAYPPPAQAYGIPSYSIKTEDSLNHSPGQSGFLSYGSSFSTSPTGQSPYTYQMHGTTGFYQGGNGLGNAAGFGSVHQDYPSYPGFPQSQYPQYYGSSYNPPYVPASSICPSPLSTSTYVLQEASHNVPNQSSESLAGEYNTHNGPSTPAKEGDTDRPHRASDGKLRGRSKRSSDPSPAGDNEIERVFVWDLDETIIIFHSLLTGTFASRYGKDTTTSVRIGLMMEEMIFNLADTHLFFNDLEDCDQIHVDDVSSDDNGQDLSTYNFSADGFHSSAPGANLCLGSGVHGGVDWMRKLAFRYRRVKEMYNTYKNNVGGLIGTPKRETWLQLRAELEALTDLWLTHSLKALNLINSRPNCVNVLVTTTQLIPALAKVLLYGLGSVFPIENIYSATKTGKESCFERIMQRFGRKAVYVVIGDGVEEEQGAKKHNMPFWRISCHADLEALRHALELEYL
# Target sequence (Q15475 whole entry, looked up): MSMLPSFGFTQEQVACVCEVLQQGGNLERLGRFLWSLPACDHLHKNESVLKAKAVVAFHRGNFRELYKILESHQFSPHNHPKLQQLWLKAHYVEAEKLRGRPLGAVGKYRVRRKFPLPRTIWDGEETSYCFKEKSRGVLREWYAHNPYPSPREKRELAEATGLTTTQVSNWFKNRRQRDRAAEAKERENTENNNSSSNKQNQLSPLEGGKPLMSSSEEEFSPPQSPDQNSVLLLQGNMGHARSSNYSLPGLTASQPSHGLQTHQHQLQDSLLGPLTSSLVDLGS
#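 Six1/Eya2 binding was read as AlphaScreen signal after compounds were pinned into GST-Six1 plus His-tagged Eya2 (5X stock 250/500 nM) in pH 8.0 Tris/NaCl/TCEP buffer, beads added, then incubated 1 h, 37 C, dark.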
# GRP78 ERSR act: induces the endoplasmic reticulum stress response in human glioma cells | U87-MG GRP78 promoter luciferase reporter, 16 h | Potency, µM, inactives show at the top dose activation, actives largely listed as activators | 420,000 tested, 0.02% active; active = well fitted curve in the direction sought with a large enough effect; inconclusive = small, poorly fitted or top-dose-only effect, or another doubt; inactive = no such curve, though single readings can be large; an effect the other way counts as inactive or inconclusive; also: potency is read from the fitted curve at half-maximal effect; series mostly up to about 76 µM; % of control where 0% means no effect; nearly all actives have a fitted effect of over 35% in size
#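 Stably transfected U87-MG human glioma cells carrying a GRP78-based luminescent sensor were seeded at 1000 cells/well, pin-dosed with compounds and incubated 16 h. Luciferase reagent was then added, and end-point luminescence was read after 10 min at room temperature.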
# Starred values were filed as active, the others as inactive; ? = inconclusive; . = no result given. Compounds with a hit are over-represented: about 0.58% of the library has one in this group of screens. Rule as the data show it, unless noted: active = activity change below about -65%; inconclusive = mostly about -30% to -63%; inactive = weaker than that.
SMILES,Eya2 phos inh,CtBP-E1A inh,Six1-Eya2 blk,GRP78 ERSR act
Cc1[nH]c(=O)[nH]c(=O)c1/C=N\NC(=O)CCc1ccc(OC(C)C)cc1,11.1%,.,.,.
COc1cc2cc(-c3ccc(OC)c(OC)c3C)nc(N)c2cc1OC,.,-12.8,-22.6,-7.2%
Nc1nc(-c2ccccn2)nc(N)c1Cc1c(F)cccc1Cl,9.4%,-92.3*,-79.4*,0.8%
Nc1nnnn1CC(=O)N/N=C/c1cc([N+](=O)[O-])ccc1O,6.0%,-80.8*,-86.7*,-2.0%
O=C(NCC1CCC2(CCN(Cc3cc4ccccc4o3)CC2)O1)c1ccccc1 (centres undefined),.,.,.,-4.0%
O=CN/N=C/c1c(O)ccc2ccccc12,-0.9%,.,-90.8*,-5.4%
COc1cc(-c2nnc(SCc3ccccc3Cl)o2)cc(OC)c1OC,8.1%,1.3,8.0,0.3%
CCc1sc(C(=O)Nc2nc(-c3ccccn3)cs2)cc1C,-2.3%,-89.7*,-67.5*,-1.5%
O=C1c2ccccc2C(=O)c2c(NCCc3ccc(O)cc3)ccc(NCCc3ccc(O)cc3)c21,-19.4%,.,.,-9.9%
COc1ccc2cc(C(=O)N/N=C/c3sc4ccccc4c3O)ccc2c1,26.3%,?,?,-2.7%
O=C(CSc1n[nH]c(-c2ccncc2)n1)Nc1ccccc1,4.3%,0.0,-11.1,-5.1%
Cc1cc(C)n(-c2ccc(C(=O)N3CCc4c(cnc(C)c4CNC(=O)c4ccccc4F)C3)cc2)n1,.,.,.,-4.9%
CCOc1cc([N+](=O)[O-])cc(/C=N/NC(=O)c2c(-c3ccccc3)noc2C)c1O,-8.5%,-91.9*,-91.0*,-2.8%
C#C[C@@]1(OC(C)=O)CC[C@H]2[C@@H]3CCC4=CC(=O)CC[C@@H]4[C@H]3CC[C@@]21C,.,.,.,-2.3%
NC(=O)CSc1nnc(-c2ccc(O)cc2)n1Cc1ccco1,-5.0%,-89.8*,-87.1*,-2.0%
Cc1nnc(-c2ccccc2)nc1N(C)C,-4.4%,0.8,-7.9,-1.2%
Cc1cc(C)c(NS(=O)(=O)c2cccc3cccnc23)c(C)c1,-26.5%,-1.0,-6.9,-4.2%
CSc1nnc(C)c(/C=C/Nc2ccc(Cl)cc2)n1,15.9%,?,-70.5*,1.2%
COc1ccc(C(=O)N/N=C/c2sc3ccccc3c2O)cc1,18.3%,-65.2*,-74.3*,-4.1%
COc1cccc(/C=N/NC(=O)C(=O)N2CCCCCC2)c1O,-6.3%,-89.4*,-82.5*,0.7%
Cc1nc2c(-c3ccc(Cl)cc3)c(C)[nH]n2c(=O)c1Cc1ccccc1,-27.1%,-81.5*,-76.1*,-2.2%
O=[N+]([O-])c1ccc(O)c(C=Nc2cccc3ccccc23)c1,5.8%,-10.1,-4.6,0.9%
Cc1cc(C(=O)N/N=C/c2cc([N+](=O)[O-])ccc2O)c2ccccc2n1,-2.4%,18.7,-92.1*,-4.9%
CC1CCN(C2=C(NS(=O)(=O)c3ccc(Cl)cc3)C(=O)c3ccccc3C2=O)CC1,1.1%,?,-29.8,-1.9%
NC(=O)[C@@H]1CCCN1C(=O)c1cc(NC(=O)c2ccccc2)cc2ncn(C3CCCC3)c12,.,.,.,-6.1%
SMILES,Eya2 phos inh,CtBP-E1A inh,Six1-Eya2 blk,GRP78 ERSR act
CSCC[C@H](NC(=O)OC(C)(C)C)C(=O)N/N=C/c1cccc2cccnc12,-9.6%,-74.7*,?,-2.8%
CCCCCCCCCCCCCCCC[n+]1ccc(CC(O)c2c(C)[nH]c3ccccc23)c2ccccc21 (centres undefined),.,.,.,-11.8%
O=C(N/N=C/C(Cl)=C\c1ccccc1)c1cnccn1,-3.0%,-85.2*,?,5.5%
COc1ccc(-c2nc(-c3cccs3)c(-c3cccs3)[nH]2)cc1OC,-1.3%,-73.0*,?,-5.5%
COc1ccc(C2=Nn3c(nnc3-c3ccco3)SC2)cc1,-9.2%,-80.1*,-65.7*,-0.8%
O=[N+]([O-])c1ccc(O/N=[N+](\[O-])N2CCCC2)c([N+](=O)[O-])c1,.,.,.,-11.5%
Cc1nc(C)c(C(=O)NCc2nc(-c3cccc(NC(=O)c4ccccn4)c3)oc2C)s1,.,.,.,-4.5%
Cc1cc([N+](=O)[O-])nn1Cc1ccc(C(=O)N/N=C/c2ccc(O)cc2O)cc1,-2.4%,?,-88.5*,-3.8%
Cc1cc(O)c(C=O)c2c1C(=O)Oc1c(CO)c(O)c3c(c1O2)C(O)OC3=O (centres undefined),-6.6%,-4.4,-80.1*,-0.8%
COc1ccccc1NCC(=O)N/N=C/c1c(O)ccc2ccccc12,-18.8%,-21.4,-10.7,-0.2%
Cc1cc(C)n(CC(=O)N/N=C/c2cc([N+](=O)[O-])ccc2O)n1,7.7%,-91.1*,-88.0*,-5.6%
CCC1(C2CCN(Cc3ccc(OC)cc3)CC2)NC(=O)N(CC2COc3ccccc3O2)C1=O (centres undefined),.,.,.,-5.5%
OC(C1=C/C(=C\c2ccncc2)c2ccccc21)c1ccncc1 (centres undefined),.,.,.,-2.5%
CC(=O)c1ccc2c(c1)C1C=CCC1C(C(=O)O)N2 (centres undefined),9.1%,?,-68.3*,-5.9%
COc1cccc(/C=N/Nc2ncnc3scc(-c4ccccc4)c23)c1O,-3.4%,-4.6,-92.6*,-3.9%
O=C(Nc1nc(-c2ccccn2)cs1)c1ncc(Cl)c(Cl)c1Cl,5.3%,-74.5*,?,6.0%
O=C(Cc1n[nH]c(=O)[nH]c1=O)N/N=C/c1c(O)ccc2ccccc12,7.1%,-68.4*,-87.4*,-2.1%
O=[N+]([O-])c1cc(CN2CCCC2)c2cccnc2c1O,2.4%,-1.0,-79.3*,-3.8%
CCCNC(=O)c1ccc2c(=O)c(O)c(-c3ccsc3)[nH]c2c1,7.4%,-76.1*,?,-2.2%
N#Cc1cccc(NC(=O)CSc2nnc(-c3n[nH]c4ccccc34)o2)c1,15.3%,-86.6*,-25.8,-1.8%
COc1ccc(C(=O)Oc2cccc3cccnc23)cc1[N+](=O)[O-],4.1%,-72.4*,-88.2*,-2.4%
COc1ccccc1-n1cc(CN2CCOc3ccc(CN4C[C@@H](C)O[C@@H](C)C4)cc3C2)cn1,.,.,.,-3.6%
Cc1cc(C(=O)NCc2nnc3n2CCN(Cc2ccc4c(c2)Cc2ccccc2-4)CC3)c(C)o1,.,.,.,-4.3%
CCc1sc(C(=O)Nc2nccs2)cc1C,-25.9%,-5.3,-6.9,-6.6%
CC1(C)SC2C(C(=O)O)N=C(Cc3ccccc3)N2C1C(=O)O (centres undefined),.,-84.1*,-81.0*,0.9%
SMILES,Eya2 phos inh,CtBP-E1A inh,Six1-Eya2 blk,GRP78 ERSR act
O=C(Nc1ccc(N2CCOCC2)nc1)c1ccc(Cl)cc1,-17.0%,-0.4,0.9,0.5%
COc1ccc(CCNc2nc(-c3ccncc3)cs2)cc1OC,-24.3%,-20.3,-11.4,0.9%
O=C(CSc1ccc(-c2ccco2)nn1)N1CCCC1,-6.1%,-7.0,6.5,-3.8%
O=C(N/N=C/c1sc2ccccc2c1O)c1cccc2ccccc12,7.8%,?,?,-0.9%
NC(c1csc(Nc2cnccn2)n1)C1CCCCC1 (centres undefined),.,-70.4*,-26.5,-1.5%
COCc1c(C(=O)NCC2CCCN(C)C2)cnn1-c1ncc2c(n1)-c1ccccc1CCC2 (centres undefined),.,.,.,-4.1%
O=[N+]([O-])c1ccc(-[n+]2nc(-c3ccccc3)nn2-c2ccccc2)cc1,-8.3%,-91.6*,-81.7*,-8.4%
Cc1ccnn1CC(=O)N1CCOc2c(cc(-c3csc4ccccc34)cc2OC2CCOC2)C1 (centres undefined),.,.,.,-3.0%
